Results from the OligoGym collection.

Experiments:
Assay in all cases: pooled miR-30 sensor sort-seq; sequence = guide strand
Settings in all cases: shRNA
TAS2R31 = target: TAS2R31
TBC1D7 = target: TBC1D7
TBC1D10A = target: TBC1D10A
TAS1R2 = target: TAS1R2
TC2N = target: TC2N
TCTN3 = target: TCTN3
TEAD3 = target: TEAD3
TGFB1I1 = target: TGFB1I1
TMCC3 = target: TMCC3
TM7SF2 = target: TM7SF2
TM4SF4 = target: TM4SF4
TMCO6 = target: TMCO6
TMEFF2 = target: TMEFF2
TMEM140 = target: TMEM140
TMEM156 = target: TMEM156
TMEM147 = target: TMEM147
TMEM130 = target: TMEM130
Further: reference of the scale not given here.

Sequence: TAACAGCAAAAAACATAGCAGG
- sensor-assay potency score (higher = more potent) (TAS2R31): -0.785

Sequence: AAGAACACAATGCTCACTGTGG
- sensor-assay potency score (higher = more potent) (TBC1D7): -0.247

Sequence: TTGCTCAGCAGGCATATGCATG
- sensor-assay potency score (higher = more potent) (TBC1D10A): -1.58

Sequence: TAGAACCACTACCACACTGGAA
- sensor-assay potency score (higher = more potent) (TAS2R31): -1.01

Sequence: TAGAAGAGGATCATGTAGCACT
- sensor-assay potency score (higher = more potent) (TAS1R2): -0.0652

Sequence: TTTAATTGGTTCACAAAGCGTC
- sensor-assay potency score (higher = more potent) (TBC1D7): -0.134

Sequence: ATCGCCTCCAGTTTCTCGCTGT
- sensor-assay potency score (higher = more potent) (TBC1D10A): -0.233

Sequence: TCTCATAATATACTGAACGAAA
- sensor-assay potency score (higher = more potent) (TBC1D7): -1.27

Sequence: TTGAGCATGTCCAGCCACTTGG
- sensor-assay potency score (higher = more potent) (TBC1D10A): -0.533

Sequence: TTACAGTCGCATCTGAAAGGTA
- sensor-assay potency score (higher = more potent) (TAS2R31): -0.265

Sequence: TTCTTTTGTCCGTACAATCTCT
- sensor-assay potency score (higher = more potent) (TAS2R31): -0.58

Sequence: TTGTCTCGCAGCTCATCGCTGA
- sensor-assay potency score (higher = more potent) (TAS1R2): -0.453

Sequence: TTCTGCATCCAAGATAGCCTTG
- sensor-assay potency score (higher = more potent) (TBC1D10A): -0.737

Sequence: TTGTTGATCTCCTCCACCGCAA
- sensor-assay potency score (higher = more potent) (TAS1R2): -0.437

Sequence: TTAACAGCAAAAAACATAGCAG
- sensor-assay potency score (higher = more potent) (TAS2R31): -0.409

Sequence: TTGTTGAGCATGTCCAGCCACT
- sensor-assay potency score (higher = more potent) (TBC1D10A): -1.14

Sequence: TTGGGGGCTGAGTCCTTCGGGG
- sensor-assay potency score (higher = more potent) (TBC1D10A): -1.22

Sequence: TCAAGTATTGTTCAAACGCTTT
- sensor-assay potency score (higher = more potent) (TBC1D7): -1.28

Sequence: TCCAATAACAAATAGAACCACT
- sensor-assay potency score (higher = more potent) (TAS2R31): -1.14

Sequence: TTTTACACAAAGAACACCCCAC
- sensor-assay potency score (higher = more potent) (TBC1D10A): 0.708

Sequence: TTGTGCTTCTTGGCCATCCATT
- sensor-assay potency score (higher = more potent) (TBC1D10A): -1.02

Sequence: TTGTTATCTTCTCTGCACTGTT
- sensor-assay potency score (higher = more potent) (TBC1D7): -0.778

Sequence: TTACTGTCTCTTTCCACTGGTT
- sensor-assay potency score (higher = more potent) (TC2N): -0.545

Sequence: TTGAAGTGAATGATTCGCCTCC
- sensor-assay potency score (higher = more potent) (TCTN3): 0.789

Sequence: TGTAACTTGCTGAGAATCCTGT
- sensor-assay potency score (higher = more potent) (TCTN3): 0.381

Sequence: TTGATCATGTACTCGCACATGG
- sensor-assay potency score (higher = more potent) (TEAD3): 0.181

Sequence: TTTAATATAGCGTGCAATCAAC
- sensor-assay potency score (higher = more potent) (TEAD3): -1.47

Sequence: TTCCTGAAGCAACCGATCTAGC
- sensor-assay potency score (higher = more potent) (TGFB1I1): -0.825

Sequence: TAAGTTCCTGAAGCAACCGATC
- sensor-assay potency score (higher = more potent) (TGFB1I1): -1.43

Sequence: TTGAAAACGAACACAGGTGGAG
- sensor-assay potency score (higher = more potent) (TMCC3): 0.022

Sequence: TACCTTTAGAATTTTTTGCTTC
- sensor-assay potency score (higher = more potent) (TMCC3): -0.127

Sequence: TTTGAAGTCGAAGAAACAGATA
- sensor-assay potency score (higher = more potent) (TM7SF2): -1.28

Sequence: TATTTTATTCTTGCTAGTCTTT
- sensor-assay potency score (higher = more potent) (TMCC3): -0.521

Sequence: TCATGTGTGATATCCATGGTGG
- sensor-assay potency score (higher = more potent) (TM7SF2): -0.309

Sequence: TTTCGGAAAGTGTTTTTCTGGG
- sensor-assay potency score (higher = more potent) (TM7SF2): -0.966

Sequence: AAGATCATCAAGACACCGCTTC
- sensor-assay potency score (higher = more potent) (TM4SF4): 0.685

Sequence: TTGCTTGATACGTCCCGCCTGC
- sensor-assay potency score (higher = more potent) (TMCC3): -0.167

Sequence: TTGTTGATTGAAATGGCTGAGA
- sensor-assay potency score (higher = more potent) (TM4SF4): -0.818

Sequence: TTCCTCAGCCTGTAGAAGCTGG
- sensor-assay potency score (higher = more potent) (TMCO6): -0.621

Sequence: TTAAAGTGTAACAAAACCCCTC
- sensor-assay potency score (higher = more potent) (TMCC3): -0.0862

Sequence: TACTTCTGCAGGCACTGCCGCT
- sensor-assay potency score (higher = more potent) (TM7SF2): -1.41

Sequence: TAAACGAGTATCCAGCTCCCAA
- sensor-assay potency score (higher = more potent) (TM4SF4): -1.07

Sequence: TTGTTCACGATGGTAGCGCTGC
- sensor-assay potency score (higher = more potent) (TMCC3): -0.609

Sequence: TTTGACCTTGTGGAAGTCCAGG
- sensor-assay potency score (higher = more potent) (TMCC3): -0.907

Sequence: TGCAACATTGCACAGAACTGTG
- sensor-assay potency score (higher = more potent) (TMCO6): -0.739

Sequence: AGATGTAGTAACCAGTAGCATT
- sensor-assay potency score (higher = more potent) (TM7SF2): -2.06

Sequence: TTGTAGCATGTGCTGAGGGAGA
- sensor-assay potency score (higher = more potent) (TMCO6): -1.18

Sequence: TTATTGAAAACGAACACAGGTG
- sensor-assay potency score (higher = more potent) (TMCC3): -0.162

Sequence: AACATCGCAAATCGCTTCCCAC
- sensor-assay potency score (higher = more potent) (TM4SF4): -1.03

Sequence: TTCATGTAGAGAAAGAGGCTGA
- sensor-assay potency score (higher = more potent) (TM7SF2): 0.647

Sequence: TTTGTAGCATGTGCTGAGGGAG
- sensor-assay potency score (higher = more potent) (TMCO6): -0.612

Sequence: TTGACCACCTGGATGGCGCAGA
- sensor-assay potency score (higher = more potent) (TM4SF4): -0.376

Sequence: TAATGTTAAAGTCACAGTCTGA
- sensor-assay potency score (higher = more potent) (TMCC3): -0.348

Sequence: TTTGAAAATAACAAAATTCTAA
- sensor-assay potency score (higher = more potent) (TM4SF4): -0.879

Sequence: TTGATGAGGCAGATGACAGAGG
- sensor-assay potency score (higher = more potent) (TM7SF2): -0.497

Sequence: TTGAGTCCCAAGTGTGTCGAGG
- sensor-assay potency score (higher = more potent) (TM7SF2): -0.705

Sequence: TTGCAACATTTGTAGCATGTGC
- sensor-assay potency score (higher = more potent) (TMCO6): -0.588

Sequence: ATTGAGATAATCCCCGTCGTGG
- sensor-assay potency score (higher = more potent) (TM4SF4): -0.0711

Sequence: TCGTGGAGGTGAACATCGCAAA
- sensor-assay potency score (higher = more potent) (TM4SF4): -1.55

Sequence: TATTTGAAGTCGAAGAAACAGA
- sensor-assay potency score (higher = more potent) (TM7SF2): -0.986

Sequence: TTGTCATCTATCACTTTTCCTC
- sensor-assay potency score (higher = more potent) (TM4SF4): -0.799

Sequence: TTTTCTAAGCTTTATCAGCTAG
- sensor-assay potency score (higher = more potent) (TM4SF4): -0.744

Sequence: TTGGGTATCCTTGATCTCCCTC
- sensor-assay potency score (higher = more potent) (TMCC3): 0.381

Sequence: TTGCACTTAATTTGAATCCAGG
- sensor-assay potency score (higher = more potent) (TMCC3): -0.313

Sequence: TTTTCTGCAACATTGCACAGAA
- sensor-assay potency score (higher = more potent) (TMCO6): 0.104

Sequence: AACATTGCACAGAACTGTGAGC
- sensor-assay potency score (higher = more potent) (TMCO6): -0.57

Sequence: TTCTCTCTTAAACTGCACCTTC
- sensor-assay potency score (higher = more potent) (TMCC3): 0.0499

Sequence: TTGTCCTTCAATTCCTGCCCCT
- sensor-assay potency score (higher = more potent) (TM7SF2): -0.137

Sequence: TAGAGATGGTCTCAAGCCCAGC
- sensor-assay potency score (higher = more potent) (TM7SF2): -1.47

Sequence: TATAGAACACTGTAGTCCTTTT
- sensor-assay potency score (higher = more potent) (TMEFF2): -0.956

Sequence: TGTACTAAGAAGTCACAGGTGC
- sensor-assay potency score (higher = more potent) (TMEM140): 0.194

Sequence: TATGATGCTCATGAACAGCAGC
- sensor-assay potency score (higher = more potent) (TMEM140): -0.769

Sequence: TTTGCTTTCACTTCCATTGATC
- sensor-assay potency score (higher = more potent) (TMEM156): -0.423

Sequence: TCTGGATGTACTTCCAGTCAAA
- sensor-assay potency score (higher = more potent) (TMEM147): -1.49

Sequence: TAGACCTATCAGGTCTGCCACA
- sensor-assay potency score (higher = more potent) (TMEM147): -1.51

Sequence: ATCACGAGGACTATGATGCTCA
- sensor-assay potency score (higher = more potent) (TMEM140): -0.61

Sequence: TAATGGACCAGACTGATGTTGG
- sensor-assay potency score (higher = more potent) (TMEM147): -0.822

Sequence: TCATAGCGTGTTATCATCCAGA
- sensor-assay potency score (higher = more potent) (TMEM147): -0.557

Sequence: ATGAACAGCAGCTGGTCGCGCC
- sensor-assay potency score (higher = more potent) (TMEM140): -1.18

Sequence: TATAGAAGCCGATTCTCAGGTT
- sensor-assay potency score (higher = more potent) (TMEM140): 0.501

Sequence: TAGATTGCAAACACACTTCCAG
- sensor-assay potency score (higher = more potent) (TMEM156): 0.703

Sequence: TAGAGCTGCCCAACTGCCCAGC
- sensor-assay potency score (higher = more potent) (TMEM147): -1.02

Sequence: TTGGAAGGTCTGAATTAGGGTG
- sensor-assay potency score (higher = more potent) (TMEM130): 0.0908

Sequence: TTCCTGAGAAATAAAATCCATG
- sensor-assay potency score (higher = more potent) (TMEM156): -1.19

Sequence: TAGTTATGGATTTTTAACCCTT
- sensor-assay potency score (higher = more potent) (TMEM130): -0.844

Sequence: TATCAGGTCTGCCACATCCACG
- sensor-assay potency score (higher = more potent) (TMEM147): -1.57

Sequence: TTATAGAAGCCGATTCTCAGGT
- sensor-assay potency score (higher = more potent) (TMEM140): 0.174

Sequence: TTTATTTAGCAACAATGGCAGT
- sensor-assay potency score (higher = more potent) (TMEM130): -0.968

Sequence: TTGTTGATCTTCCAGTGTGGTT
- sensor-assay potency score (higher = more potent) (TMEM156): -1.08

Sequence: AAGAGCGTAAAACATCAGGCAG
- sensor-assay potency score (higher = more potent) (TMEM140): -0.966
